Test results taken from PubChem BioAssay AID504333 (National Center for Advancing Translational Sciences (NCATS), 2011).
Out of some 360,000 compounds screened, about 16,000 (4.4%) were called active. Where a call stands in place of a potency, no number is given. Roughly 9% stayed inconclusive and do not appear here. Calls come from the whole dose curve; as a rule, active = well fitted inhibition curve with a large enough effect; inconclusive = small, poorly fitted or top-dose-only effect; inactive = no such curve, though single readings can be large or run the other way. This excerpt belongs to a sample that is enriched for actives.

target: Bromodomain adjacent to zinc finger domain protein 2B (Homo sapiens) (UniProt Q9UIF8); assay: qHTS Assay for Inhibitors of BAZ2B; conditions: AlphaScreen BAZ2B-H3K14Ac peptide displacement; series mostly up to 114 µM; note: nearly all actives have a fitted effect of over 60% in size
Sequence (Q9UIF8 whole entry, looked up, the tested form may be a part): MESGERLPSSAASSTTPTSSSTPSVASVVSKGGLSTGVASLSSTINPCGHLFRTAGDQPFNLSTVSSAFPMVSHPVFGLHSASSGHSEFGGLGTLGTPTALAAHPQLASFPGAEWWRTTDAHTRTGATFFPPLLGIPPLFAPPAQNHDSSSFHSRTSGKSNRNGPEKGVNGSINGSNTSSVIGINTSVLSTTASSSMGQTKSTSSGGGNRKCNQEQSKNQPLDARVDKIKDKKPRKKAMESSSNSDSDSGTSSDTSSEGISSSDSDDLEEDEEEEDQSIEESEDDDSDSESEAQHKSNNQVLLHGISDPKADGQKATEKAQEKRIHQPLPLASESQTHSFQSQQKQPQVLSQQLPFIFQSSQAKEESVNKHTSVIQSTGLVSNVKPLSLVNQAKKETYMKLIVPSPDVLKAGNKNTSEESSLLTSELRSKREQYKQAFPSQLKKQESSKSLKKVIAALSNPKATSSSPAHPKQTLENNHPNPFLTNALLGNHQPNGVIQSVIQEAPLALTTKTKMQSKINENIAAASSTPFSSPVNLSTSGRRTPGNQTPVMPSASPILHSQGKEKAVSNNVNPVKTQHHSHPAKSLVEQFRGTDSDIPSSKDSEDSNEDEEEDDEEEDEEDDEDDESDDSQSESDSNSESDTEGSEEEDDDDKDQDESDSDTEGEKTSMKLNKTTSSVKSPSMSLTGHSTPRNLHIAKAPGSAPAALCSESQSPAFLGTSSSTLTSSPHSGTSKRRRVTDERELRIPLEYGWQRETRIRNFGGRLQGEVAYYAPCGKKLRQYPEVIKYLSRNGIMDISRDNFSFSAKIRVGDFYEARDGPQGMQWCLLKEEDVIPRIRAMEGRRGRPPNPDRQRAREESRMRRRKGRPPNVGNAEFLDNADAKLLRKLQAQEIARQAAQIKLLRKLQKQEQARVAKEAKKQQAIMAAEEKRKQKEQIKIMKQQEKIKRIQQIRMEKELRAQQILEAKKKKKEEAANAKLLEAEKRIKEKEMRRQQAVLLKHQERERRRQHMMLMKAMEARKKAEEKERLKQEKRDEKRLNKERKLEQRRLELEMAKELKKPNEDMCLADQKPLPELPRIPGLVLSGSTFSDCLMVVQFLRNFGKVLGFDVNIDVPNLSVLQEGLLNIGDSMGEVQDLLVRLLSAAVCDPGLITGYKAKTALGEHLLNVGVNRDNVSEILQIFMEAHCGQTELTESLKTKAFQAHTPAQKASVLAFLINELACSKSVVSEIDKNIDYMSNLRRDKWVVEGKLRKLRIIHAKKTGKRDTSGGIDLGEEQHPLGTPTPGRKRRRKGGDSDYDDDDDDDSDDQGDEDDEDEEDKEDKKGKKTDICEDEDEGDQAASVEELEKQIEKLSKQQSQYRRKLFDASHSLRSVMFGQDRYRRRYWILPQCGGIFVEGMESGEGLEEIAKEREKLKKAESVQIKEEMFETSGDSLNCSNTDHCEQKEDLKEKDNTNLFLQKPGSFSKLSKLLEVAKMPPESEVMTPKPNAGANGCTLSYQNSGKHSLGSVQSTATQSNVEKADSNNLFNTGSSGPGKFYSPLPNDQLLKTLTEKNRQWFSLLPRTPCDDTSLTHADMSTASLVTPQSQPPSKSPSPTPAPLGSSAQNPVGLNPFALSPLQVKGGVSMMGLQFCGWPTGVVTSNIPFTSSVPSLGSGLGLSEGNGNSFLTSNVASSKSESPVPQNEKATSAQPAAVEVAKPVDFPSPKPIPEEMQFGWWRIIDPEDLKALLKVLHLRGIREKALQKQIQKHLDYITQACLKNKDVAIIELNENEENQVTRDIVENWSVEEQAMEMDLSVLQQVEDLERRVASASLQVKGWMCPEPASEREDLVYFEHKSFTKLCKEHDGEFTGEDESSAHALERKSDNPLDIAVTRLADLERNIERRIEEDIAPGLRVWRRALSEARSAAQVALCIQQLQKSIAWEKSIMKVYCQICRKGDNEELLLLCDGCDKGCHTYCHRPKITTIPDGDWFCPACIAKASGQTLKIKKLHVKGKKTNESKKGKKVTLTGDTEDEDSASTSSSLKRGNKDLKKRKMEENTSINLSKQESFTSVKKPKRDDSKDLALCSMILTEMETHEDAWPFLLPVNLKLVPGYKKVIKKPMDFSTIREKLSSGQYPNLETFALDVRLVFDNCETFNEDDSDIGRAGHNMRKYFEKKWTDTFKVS
How it was run: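 Complex of BAZ2B and biotin-H3K14Ac (50 nM apiece) forms over 30 min at RT, then faces library compounds up to 110 uM for another 30 min; AlphaScreen beads added, 20 min dark incubation, luminescence read.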
Potency is the fitted concentration of half-maximal effect.

Row | Structure (SMILES) | Potency
1 | COC(=O)c1ccc(NC(=S)NN2CCOCC2)cc1 | inactive
2 | CCc1ccc(CNCc2c(C(=O)O)n(Cc3ccc(F)cc3Cl)c3cc(OC)ccc23)cc1 | inactive
3 | CCCn1c(NC(=O)C23CC4CC(CC(O)(C4)C2)C3)nc2ccccc21 | inactive
4 | CCOC(=O)Cc1csc(NC(=O)CSc2nc(C)cc(=O)[nH]2)n1 | 50.1 µM (active)
5 | COc1ccccc1-c1nc(C(F)(F)F)c(OC)o1 | inactive
6 | COc1cc(NC(=O)CCn2nc(C)cc2C)cc(OC)c1OC | inactive
7 | CC(=O)N(C1=C(Cl)C(=O)c2ccccc2C1=O)c1ccc(C(=O)O)cc1 | 28.2 µM (active)
8 | CCCCNC(=O)C1CCCN(c2nnc(C)c3c(C)n(-c4ccc(Cl)cc4)nc23)C1 (stereo not drawn) | inactive
9 | FC(F)(F)c1nc2ccccc2nc1N/N=C/c1ccc(Cl)cc1 | inactive
10 | COc1cccc(CNC(=O)CCc2nc(-c3ccc(C)cc3)no2)c1 | inactive
11 | COc1ccc(NS(=O)(=O)c2cc3c4c(c2)CC(=O)N4CCC3)cc1Cl | inactive
12 | CSc1nc2ccc(S(=O)(=O)N3CCc4ccccc43)cc2s1 | inactive
13 | Cn1c(=O)c(=O)n(C)c2cc(NC(=O)c3ccccc3Br)ccc21 | inactive
14 | N#CC1=C(N)N(c2ccccc2)C2=C(C(=O)CCC2)C1c1ccccc1 (stereo not drawn) | inactive
15 | O=S(=O)(c1ccccc1)c1nc(-c2ccccc2F)oc1NCc1cccnc1 | inactive
16 | Cc1ccc(-n2c(C)cc(/C=N\NC(=O)CC(=O)NC(C)C)c2C)cc1 | inactive
17 | CC(C)C(c1nnnn1Cc1ccccc1)N1CCC(C(N)=O)CC1 (stereo not drawn) | inactive
18 | O=S(=O)(c1ccc(Cl)cc1)c1nnn2c1nc(NC1CCCC1)c1sccc12 | inactive
19 | COc1ccc(N2CCN(C3CCCCC3NS(=O)(=O)c3ccccc3)CC2)cc1 (stereo not drawn) | 17.8 µM (active)
20 | O=C(CCCN1C(=O)/C(=C\c2ccco2)SC1=S)Nc1cccc2ccccc12 | 44.7 µM (active)
21 | Oc1c(Br)cccc1/C=N/Nc1c(F)c(F)c(F)c(F)c1F | inactive
22 | Cc1ccccc1Nc1nc(N)nc(CSc2ccccc2)n1 | inactive
23 | Cc1ccc(Nc2ccccc2N)cc1 | 44.7 µM (active)
24 | COc1ccccc1NC(=O)CN(c1ccccc1OC)S(=O)(=O)c1ccccc1 | inactive
25 | CCOc1ccc(OCC)c(NS(=O)(=O)c2ccc3[nH]c(=O)ccc3c2)c1 | inactive
26 | C/C(=N\NC(N)=S)c1cccnc1 | inactive
27 | COc1ccccc1CNC(=O)c1ccc(CS(=O)c2ccccc2Cl)o1 (stereo not drawn) | inactive
28 | Cc1ccccc1CSc1nnc(-c2cccnc2)n1N | inactive
